Source: PubChem BioAssay (NCI)
Compounds without any hit were thinned out: in the full panel of roughly 83,000, 20% have a hit.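 In brief: 96-well plates, 48 h treatment, single concentration, percent growth endpoint.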 A number with no mark means an inactive call. Active and inactive are the calls of the source. How the source made its calls: active means growth percent below 10; inactive means the rest.

Assays:
Test in all cases: NCI-60 one-dose screen, 48 h (100 = growth as untreated, 0 = no growth, -100 = all killed)
Conditions in all cases: 10 µM
HCT-15 colon = test system: HCT-15 colon
HT29 colon = test system: HT29 colon
SNB-75 CNS = test system: SNB-75 CNS
SNB-19 CNS = test system: SNB-19 CNS
U251 CNS = test system: U251 CNS
PC-3 prostate = test system: PC-3 prostate
SK-MEL-5 melanoma = test system: SK-MEL-5 melanoma
UACC-62 melanoma = test system: UACC-62 melanoma
LOX IMVI melanoma = test system: LOX IMVI melanoma
SK-MEL-28 melanoma = test system: SK-MEL-28 melanoma
SK-MEL-2 melanoma = test system: SK-MEL-2 melanoma
EKVX NSCLC = test system: EKVX NSCLC
SN12C renal = test system: SN12C renal
UO-31 renal = test system: UO-31 renal
TK-10 renal = test system: TK-10 renal
ACHN renal = test system: ACHN renal
A498 renal = test system: A498 renal
CCRF-CEM leukemia = test system: CCRF-CEM leukemia
MOLT-4 leukemia = test system: MOLT-4 leukemia
CAKI-1 renal = test system: CAKI-1 renal

SMILES | growth (HCT-15 colon) | growth (HT29 colon) | growth (SNB-75 CNS) | growth (SNB-19 CNS) | growth (U251 CNS) | growth (PC-3 prostate) | growth (SK-MEL-5 melanoma) | growth (UACC-62 melanoma) | growth (LOX IMVI melanoma) | growth (SK-MEL-28 melanoma) | growth (SK-MEL-2 melanoma) | growth (EKVX NSCLC) | growth (SN12C renal) | growth (UO-31 renal) | growth (TK-10 renal) | growth (ACHN renal) | growth (A498 renal) | growth (CCRF-CEM leukemia) | growth (MOLT-4 leukemia) | growth (CAKI-1 renal)
COc1cc(-c2nn(-c3cccc(NC(=O)CCNc4ccc(N5CCOCC5)cc4)c3)cc2-c2ccncc2)ccc1Cl | 14.2% | 11.8% | 40.1% | 32.9% | 24% | 8.06% (active) | -40.5% (active) | 13.9% | 6.71% (active) | 31.6% | 10.3% | 39.4% | 27.6% | 27.3% | 24.7% | 15.8% | 18.3% | 10.9% | 3.1% (active) | 
COc1cc(-c2nn(-c3cccc(NC(=O)CCN4CCN(Cc5ccccc5)CC4)c3)cc2-c2ccncc2)ccc1Cl | 11.8% | -20.2% (active) | -10.3% (active) | 39.9% | 6.53% (active) | 7.06% (active) | -95.3% (active) | 10.7% | -88.6% (active) | -85.4% (active) | -31.2% (active) | 48.2% | 41.7% | 15.6% | 26.1% | 24.1% | -8.39% (active) |  | 5.06% (active) | 
CN1CCN(CCC(=O)Nc2cccc(-n3cc(-c4ccncc4)c(-c4ccc(Cl)c(O)c4)n3)c2)CC1 | 39.3% | 4.91% (active) | 24.5% | 55% | 32.4% | 29.3% | 24.2% | 46.9% | 15.7% | 57.7% | 34.5% | 74.1% | 61.8% | 46.9% | 103% | 45.5% | 34.5% | 24.9% | 25.6% | 
CC(CN(C)C)Oc1ccccc1NC1=C(Cl)C(=O)C(Nc2ccccc2OC(C)CN(C)C)=C(Cl)C1=O (configuration not stated) | -79% (active) | -70.1% (active) | 35% | 3.85% (active) | -84.2% (active) | 3.47% (active) | -95.8% (active) | -84.5% (active) | -80.6% (active) | -64.9% (active) | -61.2% (active) | -71.7% (active) | -96% (active) | -99.9% (active) | -97.8% (active) | -98.4% (active) | 26.4% |  | -30.8% (active) | 
CCOC(=O)c1cc(C(=O)c2cc(OC)c(OC)c(OC)c2)n2ccc(-c3cc[n+](CC(=O)c4cc(OC)c(OC)c(OC)c4)cc3)cc12 | 83.3% | -10.1% (active) | 75.8% | 32.2% | -73.6% (active) | 54.1% | 81.4% | 87.4% | -43.9% (active) | 98.3% | 101% | 107% | 84.6% | 66.1% | 13.5% | 90.7% | 80.4% | -15% (active) | -9.13% (active) | 
COc1cc2cc(Oc3ccc(NC(=O)c4cccc(C(F)(F)F)c4)cc3)c(C)nc2cc1OC | 38.3% | 31.3% | 68.4% | 58.8% | 19.5% | 9.54% (active) | 2.78% (active) | 29.3% | 45.8% | 71.4% | 38.8% | 18.6% | 36.9% | 22.8% |  | 33.9% | 0.391% (active) | 25.9% | 28.4% | 13.3%
CN1CCN(CCCn2c(=O)c3sc4ncccc4c3n3nnc(-c4ccccc4)c23)CC1 | 7.72% (active) | -54.1% (active) | -24.7% (active) | 23.3% | -81.8% (active) | 46.5% | -96.3% (active) | -88% (active) | -90.8% (active) | -92.6% (active) | -10.7% (active) | 2.42% (active) | 47.5% | -74.5% (active) | -44.3% (active) | -6.48% (active) | 64.6% | -14.7% (active) | -20% (active) | 
COc1cc(-c2nn(-c3ccc(NC(=O)NCCNS(=O)(=O)c4ccc(F)cc4)cc3)cc2-c2ccncc2)ccc1Cl | 47.7% | -24.9% (active) | 13.8% | 31% | 4.44% (active) | 8.93% (active) | -63.6% (active) | 25.7% | 1.79% (active) | 26.4% | 8.8% (active) | 33% | 39.9% |  | 28.1% | 23.7% | -19.1% (active) | 9.28% (active) | 11.6% | 
CCCCC/C=C/C/C=C/CCCCCCCC1=NC(C)(C)CN1C(C)C | -3.26% (active) | -21% (active) | 42.7% | 47.3% | 0.562% (active) | 28.9% | 30.1% | 15.1% | 12.9% | 72% | 84.6% | 51.9% | 47.9% | 26.2% |  | 32.9% |  | 8.7% (active) | 1.44% (active) | 26.9%
COC1=CC(=O)OC(c2ccc(OC)cc2)C1 (configuration not stated) | 121% | 110% | 86.3% | 104% | 117% | 105% | 106% | 101% | 94.9% | 123% | 98.9% | 96.1% | 99.3% |  | 104% | 103% | 96.4% | 107% | 101% | 85.8%
c1ccc(/C(=N\Nc2ccc3ccccc3n2)c2ccccn2)cc1 | 25.7% | 26.2% | -9.74% (active) | 26.1% | 7.94% (active) | 19.4% | -51.3% (active) | -49.5% (active) | -13.5% (active) | 20.5% | -9.63% (active) | 15.1% | 18.5% | 13.7% |  | 0.2% (active) | -47.3% (active) |  | -21.8% (active) | -2.91% (active)
NC1=NC(c2ccc(Cl)cc2)C2=C(N1)/C(=C/c1ccc(Cl)cc1)CCC2 (configuration not stated) | 58.3% | 7.71% (active) | 87.3% | 85.7% | 13.9% | 79.5% | 87.5% | 74.4% | -69.6% (active) | 99.2% | 94.7% | 93.7% | 84.8% | 67.8% |  | 95.6% | 54.7% | 72.2% | 64.9% | 90.8%
CCCCCCCCCCCC[n+]1c(C)cc(N)c2ccccc21 | 34.7% | -8.54% (active) | 3.98% (active) | 9.29% (active) | 8.56% (active) | -6.19% (active) | -96.7% (active) | -27.8% (active) | -74.4% (active) | 29.5% | -52.1% (active) | 14.5% | 7.94% (active) |  | 7.85% (active) | 12% |  | 9.62% (active) | -24.1% (active) | 25.7%
COc1ccc(C(=O)N/N=C/c2cc(C(F)(F)F)ccc2Cl)cc1 | 73.2% | 99.7% | 101% | 91.9% | 109% | 90.9% | 85.5% | 76.9% | 92.4% | 96.5% | 104% | 75.7% | 93.6% |  | 107% | 108% | 67% | 103% | 92.5% | 89.2%
OCCn1cccn1 | 98.6% | 104% | 109% | 113% | 101% | 100% | 99% | 114% | 96.3% | 117% | 118% | 105% | 104% |  | 107% | 103% | 94.2% | 99.7% | 95.7% | 86.4%
CCCCN(CCCC)C(=O)[C@H](CC)[C@@H]1CC[C@@H](C)[C@@H]([C@H](C)[C@@H](O)[C@@H](C)C(=O)[C@H](CC)C2O[C@]3(C=CC(=O)[C@]4(CC[C@@](C)([C@H]5CC[C@](O)(CC)[C@H](C)O5)O4)O3)[C@H](C)C[C@@H]2C)O1 (some centres not stated) | 54% | 20.9% | 33.3% | 27% | 32.7% | 12.5% | 18% | 22.5% | 43.5% | 23.8% | 26.2% | 27.7% | 28.7% |  | 42.6% | 13.7% | 41% |  | 39.4% | 21.6%
